PrPC TRFRET: inhibitors of human cell surface prion protein PrPC; inhibition, % at 13.8 µM; TR-FRET read-out; hit rate 0.43% among 370,000; P04156; in the data active = inhibition above about 24%; note: 0% = median of the test wells and 100% = reference compound wells
SARS 3CLpro inh: SARS-CoV 3CLpro protease inhibition | AID 1706 | hit rate 0.14% among 290,000 | P0C6X7 | inhibition, % at 6 µM | recombinant SARS-CoV 3CLpro, quenched FRET peptide cleavage; in the data active = inhibition above about 12%
PrP UTR inh: suppresses PrP 5' UTR mRNA reporter expression; hit rate 0.35% among 340,000; cell-based PrP 5' UTR mRNA reporter, plate reader; inhibition, % (test concentration not listed); AID 488862; in the data active = inhibition above about 52%; note: 0 = median of the neutral control wells
BJeLR viability: kills HRASV12-expressing BJeLR cells; BJeLR (HRASV12) viability, CellTiter-Glo ATP luminescence, 48 h; inhibition, % (test concentration not listed); hit rate 0.17% among 300,000; in the data active = inhibition above about 50%
PriA SSB inh: K. pneumoniae PriA-SSBct interaction inhibition. AlphaScreen SSBct-PriA binding, biotinylated peptide. inhibition, % at 33 µM. hit rate 0.6% among 430,000; in the data active = inhibition mostly above about 37%, no sharp cut-off; inactive = mostly below about 20%;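 note: plate controls were negative control peptide for no effect and reference peptide for full effect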
PrPC TRFRET cf: confirmation of inhibitors of cell surface human prion protein | inhibition, % at 13.8 µM | cell surface PrPC level, TR-FRET | shares compounds with PrPC TRFRET | hit rate 65% among 1,500; in the data active = inhibition above about 25%
LD9 tox: LD9 cell cytotoxicity, PrPc inhibitor counter-screen | hit rate 29% among 1,500 | shares compounds with PrPC TRFRET | LD9 cells cytotoxicity, luminescence viability | inhibition, % at 13.8 µM; in the data active = inhibition above about 9.5%
Starred values were filed as active, the others as inactive. Compounds with a hit are over-represented: about 1.2% of the library has one in this group of screens.

`CCCC(=O)NC(c1ccccc1)c1ccc2cccnc2c1O` (stereo not given) gave PrPC TRFRET 23, SARS 3CLpro inh 5, PrP UTR inh 19, BJeLR viability 26 and PriA SSB inh 60.
For N/C(=N\OC(=O)c1cc([N+](=O)[O-])ccc1Cl)c1ccccn1 the results were PrPC TRFRET -16, SARS 3CLpro inh 3, PrP UTR inh -22 and BJeLR viability 3.
Screening Cc1nc(-c2cccnc2)sc1-c1ccc(SCC(=O)Nc2ccc(Br)cc2)nn1 returned PriA SSB inh -11.
Cc1cc2cc(CNC(=O)c3ccc(S(=O)(=O)N4CCOCC4)cc3)ccc2n1C was read as PrPC TRFRET 43*, SARS 3CLpro inh -1, PrP UTR inh -9, BJeLR viability 5, PriA SSB inh 7, PrPC TRFRET cf 45* and LD9 tox -6.
Screening Cc1ccc(CC(=O)Nc2sc3c(c2C(N)=O)CCC(C)C3)cc1 (stereo not given) returned PriA SSB inh -1.
Screening CC(=O)N(Cc1cc(=O)[nH]c2ccccc12)c1cccc(C)c1 returned PrPC TRFRET 24*, SARS 3CLpro inh 2, PrP UTR inh -26, BJeLR viability -5, PriA SSB inh -13, PrPC TRFRET cf 30* and LD9 tox -3.
Screening O=C(NCc1cccc(Cl)c1)c1cc(COc2ccc3ncccc3c2)on1 returned PrPC TRFRET 25*, SARS 3CLpro inh -2, PrP UTR inh -15, BJeLR viability 0, PriA SSB inh -8, PrPC TRFRET cf 26* and LD9 tox 15*.
O=C(CCc1ccccc1)Nc1ccccc1[N+](=O)[O-] was read as PrPC TRFRET -4, SARS 3CLpro inh 0, PrP UTR inh -46, BJeLR viability -8 and PriA SSB inh 15.
For Cn1nc(C2CCN(S(=O)(=O)C3CC3)CC2)n(-c2ccccc2)c1=O the results were PriA SSB inh 4.
COc1ccccc1NC(=NS(=O)(=O)c1ccc(Cl)cc1)c1ccccc1 was read as PriA SSB inh 10.
Screening Clc1ccc(-n2nnc(-c3nccs3)n2)cc1Cl returned PrPC TRFRET 1, SARS 3CLpro inh 4, PrP UTR inh -29, BJeLR viability -6 and PriA SSB inh 5.
`CC(=O)N1c2ccc(S(=O)(=O)N3CCCC(C(=O)Nc4cc(C)cc(C)c4)C3)cc2CC1C` (stereo not given) gave PrPC TRFRET 35*, SARS 3CLpro inh -2, PrP UTR inh -1, BJeLR viability 7, PriA SSB inh -12, PrPC TRFRET cf 58* and LD9 tox -5.
For CCc1cc2cccc(C)c2nc1SCC(=O)NNC(=O)c1ccco1 the results were PrPC TRFRET 71*, SARS 3CLpro inh 6, PrP UTR inh -15, BJeLR viability 4, PriA SSB inh -8, PrPC TRFRET cf 98* and LD9 tox -3.
Cn1nc(-c2ccccc2NC(=O)CSC2CCCC2)ccc1=O was read as PriA SSB inh -2.
Cc1cc(F)ccc1-n1nnc(C(=O)OCc2nc(-c3ccc(Cl)cc3)oc2C)c1C was read as PriA SSB inh -2.
Screening Cc1nc(SC(C)c2ccccc2)[nH]c(=O)c1CC(=O)NCc1ccco1 (stereo not given) returned PriA SSB inh 1.
Screening NCCCNc1nc(N)c([N+](=O)[O-])c(NC2CCCCC2)n1 returned PrPC TRFRET 66*, SARS 3CLpro inh 4, PrP UTR inh -64, BJeLR viability 5, PriA SSB inh -6, PrPC TRFRET cf 79* and LD9 tox 25*.
Cc1cc(C)cc(Nc2nc3c([nH]2)c(=O)n(C)c(=O)n3C)c1 was read as PrPC TRFRET 0, SARS 3CLpro inh 1, PrP UTR inh 5, BJeLR viability -5 and PriA SSB inh -8.
For C(=Nc1ccc(N2CCOCC2)cc1)c1c[nH]c2ccccc12 the results were PrPC TRFRET -3, SARS 3CLpro inh 0, PrP UTR inh -20, BJeLR viability -6 and PriA SSB inh 17.
Screening Fc1ccc(F)c(C2=NNC(=Nc3ccccc3F)SC2)c1 returned PrPC TRFRET 9, SARS 3CLpro inh 4, PrP UTR inh -71, BJeLR viability -12 and PriA SSB inh 38.
For Cc1onc(-c2ccccc2Cl)c1C(=O)Nc1nnc(-c2ccc(Br)cc2)s1 the results were PrPC TRFRET 26*, SARS 3CLpro inh 5, PrP UTR inh -11, BJeLR viability 3, PriA SSB inh -7, PrPC TRFRET cf 41* and LD9 tox -5.
COc1ccccc1/C=C/C(=O)NC(=S)Nc1ccccn1 was read as PrPC TRFRET 2, SARS 3CLpro inh -5, PrP UTR inh -25, BJeLR viability 1 and PriA SSB inh -19.
Screening Cc1cccc(-c2n[nH]c(=S)o2)c1 returned PriA SSB inh 2.
CCCN1C(=O)C2ON(c3ccccc3)C(c3ccncc3)C2C1=O (stereo not given) was read as PriA SSB inh -13.
`Cc1ccc(N(C)S(=O)(=O)c2cc(-c3cnc(C4CC4)o3)ccc2C)cc1` gave PrPC TRFRET -7, SARS 3CLpro inh 9, PrP UTR inh -1, BJeLR viability 3 and PriA SSB inh 1.
CC(C)(C)c1ccc(S(=O)(=O)Nc2ccc(Cc3ccncc3)cc2)cc1 was read as PrPC TRFRET 28*, SARS 3CLpro inh 2, PrP UTR inh -16, BJeLR viability -2, PriA SSB inh 0, PrPC TRFRET cf 44* and LD9 tox 7.
CC1CCN(C(=O)CSc2nnc(CSc3ncccn3)n2C)CC1 was read as PrPC TRFRET 25*, SARS 3CLpro inh 0, PrP UTR inh -22, BJeLR viability 3, PriA SSB inh 11, PrPC TRFRET cf 7 and LD9 tox -2.
`O=C1NC[C@H](CCCCN2C[C@H](Cc3ccc(O)cc3)N(CC3CCCCC3)C(=O)C2=O)N(CC2CCCCC2)C1=O` gave PrPC TRFRET 25*, PrPC TRFRET cf 24 and LD9 tox -1.
For O=C(O)CSc1ncnc2sc3c(c12)CCCC3 the results were PrPC TRFRET 30*, SARS 3CLpro inh 5, PrP UTR inh -25, BJeLR viability -3, PriA SSB inh -2, PrPC TRFRET cf 53* and LD9 tox -10.
Screening Cc1cc2ccccc2n1CCNC(=O)c1ccc(C(F)(F)F)cc1 returned PriA SSB inh -4.
`CCO[C@H]1OC(C(=O)Nc2ccccc2)=C[C@@H](c2ccc(C(F)(F)F)cc2)[C@@H]1CCCO` gave PrPC TRFRET 31*, SARS 3CLpro inh 4, PrP UTR inh -18, BJeLR viability -4, PriA SSB inh -3, PrPC TRFRET cf 6 and LD9 tox -3.
Screening NC(=O)c1nnn(Cc2cc(Cl)c(C(=O)c3ccc(Cl)cc3)c(Cl)c2)c1N returned PrPC TRFRET 35*, PrPC TRFRET cf 28* and LD9 tox 7.
Screening Oc1cc2c(cc1O)C1c3ccc(O)c(O)c3OCC1(O)C2 (stereo not given) returned PrPC TRFRET 42*, SARS 3CLpro inh 4, PrP UTR inh -5, PriA SSB inh -4, PrPC TRFRET cf 55* and LD9 tox -1.
`Clc1ccc(Nc2ncnc3ccc(Br)cc23)cc1` gave PrPC TRFRET 30*, SARS 3CLpro inh 0, PrP UTR inh -7, BJeLR viability 6, PriA SSB inh -4, PrPC TRFRET cf 44* and LD9 tox 4.
For COc1ccc(Cl)cc1S(=O)(=O)NCC1CCN(Cc2cccs2)CC1 the results were PriA SSB inh -7.
